# Bioassay records: PubChem, National Center for Advancing Translational Sciences (NCATS)
# Shown are actives, neighbours in structure and some others; about 5.9% of the full set was active somewhere.
# RORgamma inh = blocks mouse ROR gamma transcriptional activity; Drosophila S2 Gal4-RORgamma UAS-luciferase reporter, 20 h; actives 5.4% (n = 310,000); P51450; AID 2551; Potency, µM (highest dose often 53.6 µM), without a hit: top-dose activity change, negative = inhibition, most hits filed as inhibitors; also: % is scaled to controls: 0 for no effect and ±100 for the full control effect; nearly all actives have a fitted effect of over 60% in size
# Target sequence (P51450 whole entry, looked up, the tested form may be a part): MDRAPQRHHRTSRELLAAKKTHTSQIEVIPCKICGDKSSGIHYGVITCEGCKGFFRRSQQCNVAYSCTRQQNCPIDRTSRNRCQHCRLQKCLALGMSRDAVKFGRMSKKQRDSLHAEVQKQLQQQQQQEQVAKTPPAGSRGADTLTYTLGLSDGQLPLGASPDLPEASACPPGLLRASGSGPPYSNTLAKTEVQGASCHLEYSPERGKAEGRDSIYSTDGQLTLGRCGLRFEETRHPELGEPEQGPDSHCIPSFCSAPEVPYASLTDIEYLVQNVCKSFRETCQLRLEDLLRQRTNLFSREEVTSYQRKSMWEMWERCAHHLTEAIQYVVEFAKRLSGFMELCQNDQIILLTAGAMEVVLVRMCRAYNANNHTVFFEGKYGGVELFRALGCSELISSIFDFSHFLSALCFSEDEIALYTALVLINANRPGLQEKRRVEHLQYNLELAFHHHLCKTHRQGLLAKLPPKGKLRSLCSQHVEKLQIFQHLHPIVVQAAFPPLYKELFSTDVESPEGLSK
#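 Read-out: Photinus luciferase luminescence; inhibitors lower reporter signal. Insect Schneider cells with Gal4-ROR gamma fusion under metallothionein promoter, UAS reporter; 700 uM final copper sulfate induction, 20 hr, ambient temperature.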
# Gal4-VP16 FLuc = counter-screen for ROR gamma inhibitors: Gal4-VP16 reporter | Drosophila S2 Gal4-VP16 UAS-luciferase, luminescence, 20 h | actives 3.5% (n = 310,000) | Potency, µM (series often up to 53.6 µM), without a hit: at the top dose activity, negative = inhibition, hits mostly inhibitors;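 also: Gal4-VP16 expression switched on by copper sulfate through the metallothionein promoter; % is scaled to controls: 0 for no effect and ±100 for the full control effect; nearly all actives have a fitted effect of over 50% in size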
# GLP1R inv ag = GLP-1 receptor (human) inverse agonism | P43220 | HEK293 GLP-1R CRE-luciferase, luminescence, 24 h; GLP-1R form is constitutively active | actives 1.6% (n = 410,000) | Potency, µM (doses to about 38.3 µM), inactives show at the highest dose activity change, negative = inhibition, hits mostly inhibitors; also: % is scaled to controls: 0 for no effect and ±100 for the full control effect; nearly all actives have a fitted effect of over 55% in size
#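 Assay principle: reduced luminescence from a cAMP-responsive reporter in HEK293 cells co-expressing a constitutively active GLP-1R. Conditions: 24 hr compound incubation, 37 deg C, 5% CO2.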
# GLP1R cytotox = cytotoxic in the GLP-1 receptor inverse agonist counter-screen. actives 0.13% (n = 410,000). HEK293 cAMP-luciferase reporter cells, luminescence, 24 h. Potency, µM (titrated, usually from 38.3 µM), for inactives: at the top dose activity change, negative = inhibition, usual class: inhibitors;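 also: loss of luciferase light is scored as toxicity; % is scaled to controls: 0 for no effect and ±100 for the full control effect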
#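 Compound-treated cells are incubated 24 hr at 37 deg C under 5% CO2 after a 12 hour attachment period, then luciferase detection reagent is added and luminescence is measured following 12 min at room temperature; lowered signal indicates toxicity.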
# GLP1R ag = GLP-1 receptor (human) agonism | Potency, µM (top dose mostly 45.6 µM), for the others: at the top dose activation, actives largely listed as activators | HEK293 GLP-1R CRE-luciferase, luminescence, 4-6 h; cells express a hypersensitive GLP-1R form | P43220 | AID 624172 | actives 0.007% (n = 380,000); also: % of control where 0% means no effect
# * hit, by the source's call; i = inactive; ? = inconclusive; . = no result given; [ ] = dose if it differs, or a comment. Calls follow the shape of the dose curve; as a rule, active = well fitted curve in the direction sought with a large enough effect; inconclusive = small, poorly fitted or top-dose-only effect, or another doubt; inactive = no such curve, though single readings can be large; an effect the other way counts as inactive or inconclusive. Potency is read from the fitted curve at half-maximal effect.
SMILES,RORgamma inh,Gal4-VP16 FLuc,GLP1R inv ag,GLP1R cytotox,GLP1R ag
CC(NC1=CC(=O)c2cccnc2C1=O)C(O)c1ccccc1 (centres undefined),.,.,?,11µM*,-34%
CCN(C(=O)CSc1cccc[n+]1[O-])C1CCCCC1,.,.,-6%,-5%,-2%
O=C(Nc1cccc(NC(=O)c2cccc(Cl)c2)c1)c1cccnc1,14%,-13%,-19%,-18%,14%
O=C(Cc1ccccc1)NCc1n[nH]c(=S)n1-c1ccccc1,-33%,14%,22%,6%,1%
CC(=O)N1CCC2(CCN(Cc3ccc(C#N)cc3)CC2)CC1,2%,2%,.,.,.
CCN(CC(O)c1cccc(O)c1)C(=O)C12CC3CC(CC(C3)C1)C2 (centres undefined),-3%,-2%,?,0%,13µM*
Cc1ccc(-c2noc(CSc3ccccc3)n2)cc1,?,2µM*,0%,-2%,5%
CCc1ccc(/C=C2/SC(=S)N(CCC(=O)Nc3ccc(C(=O)O)cc3)C2=O)cc1,3.5µM*,-7%,.,.,.
O=C(CCSCc1cccc(Cl)c1)NCCC1=CCCCC1,36%,-4%,10µM*,-6%,3%
Cc1ccc(C(c2cc(Cl)c3cccnc3c2O)N2CCN(C)CC2)cc1 (centres undefined),1.3µM*,0.71µM*,?,55%,9%
Brc1ccc(-c2ccc(/C=N/Nc3nc4ccccc4[nH]3)o2)cc1,4.5µM*,5µM*,-15%,51%,5%
CCNC(=S)NNC(=O)C(c1ccccc1)c1ccccc1,3.2µM*,11µM*,0%,5%,0%
COc1ccc(CC(=O)NCc2n[nH]c(=S)n2-c2cccc(C)c2)cc1,-34%,4%,0%,-5%,2%
CCCCC(CC)COCCCN (centres undefined),18%,6%,.,.,.
O=C(Cn1cc(SCc2c(F)cccc2Cl)c2ccccc21)N1CCCCCC1,.,.,10µM*,-6%,.
COc1ccc(/C=C/C(=O)OCCC(C)C)cc1,38%,9%,.,.,3%
Cc1c(Cl)cccc1NC(=O)C(=O)NNC(=O)c1ccccc1F,14µM*,?,-25%,-18%,0%
O=C1CSC(=S)N1c1cccc(Cl)c1,-14%,-17%,?,-1%,-3%
O/N=C1\CCCc2ccccc21,9%,-13%,1%,10%,7%
COc1ccc(-n2c(=O)c3c(c4cc(OC)ccc4n3C)n(C)c2=O)cc1,.,.,2%,1%,0%
COc1ccc2oc(C(=O)Nc3nc4ccccc4[nH]3)c(C)c2c1,?,2.8µM*,?,-12%,-2%
O=C(Nc1ccc(OCC(F)(F)C(F)F)c(C(F)(F)F)c1)c1ccccc1O,7.9µM*,-8%[0.365 µM],?,?,-7%
CCOc1ccccc1NC(=O)c1cc2c(=O)oc3ccccc3c2s1,.,.,11%,2%,.
c1ccc(-c2nnc(SCc3nc4ccccc4[nH]3)n2Cc2ccco2)cc1,11µM*,?,0%,7%,-5%
CC(C)Cn1c(-c2ccc(Br)cc2)c[nH]c1=S,0.63µM*,1.6µM*,10µM*,?,15%
SMILES,RORgamma inh,Gal4-VP16 FLuc,GLP1R inv ag,GLP1R cytotox,GLP1R ag
CC(=O)c1cccc(NC(=O)c2cccn2-c2nnc(N3CCCCC3)s2)c1,.,.,4%,18%,.
CCOc1cc(C(=S)N2CCCCC2)ccc1OS(=O)(=O)c1ccc(Br)cc1,7.1µM*,-12%,?,6%,-4%
CCS(=O)(=O)c1ncc(Cl)c(C(=O)Nc2ccc(C)cc2)n1,5µM*,2µM*,?,?,-15%
CC[C@H](C)C(=O)O[C@H]1C[C@H](O)C=C2C=C[C@H](C)[C@H](CC[C@@H](O)C[C@@H](O)CC(=O)O)[C@H]21,-6%,-4%,.,.,.
Oc1c(N=NC(=S)Nc2ccccc2F)c2ccccc2n1Cc1ccccc1F,2.5µM*,4µM*,-11%,-18%,-1%
Cc1ccc2c(c1)c1c3n2CCN(C(=O)c2cccc(C(F)(F)F)c2)C3CCC1 (centres undefined),.,.,?,-3%,.
Cc1nc2nc(NC(=O)c3ccc(C(C)(C)C)cc3)[nH]n2c(=O)c1C,.,.,7%,8%,.
COc1ccc(Cl)cc1NC(=O)CN(c1cc(C)cc(C)c1)S(=O)(=O)c1c(C)n[nH]c1C,.,.,?,-14%,-7%
O=C(CNC(=O)C1COc2ccccc2O1)N/N=C/c1ccc(O)cc1O (centres undefined),13µM*,-17%,17%,-22%,-6%
Oc1ccc2ccccc2c1/C=N/c1nccs1,1%,-7%,-24%,-19%,-7%
COc1ccccc1NC(=O)NC1CCCCCCC1,26%,-7%,?,7%,9%
CCn1nnc2cc(C(=O)NCCc3ccccc3F)ccc21,?,11µM*,?,1%,-7%
COc1cc(/C=C(\C#N)C(=O)NC2CCCCC2C)ccc1OS(=O)(=O)c1ccc(C)cc1 (centres undefined),?,11µM*,?,?,-15%
C/C(=N\N=C1\NC(=O)C(CC(=O)Nc2ccc(Cl)cc2)S1)c1ccco1 (centres undefined),-15%,-7%,?,7%,6%
O=C(Cc1cccs1)Nc1cccc(-c2nc3cc4ccccc4cc3[nH]2)c1,15%,?,11µM*,-22%,-26%
COc1ccc(/C=C\C(=O)Oc2cccc(/C=N/NC(=O)Cc3ccc(OC)c(OC)c3)c2)cc1,-28%,13µM*,22%,?,2%
CCOC(=O)c1cccc(NC(=O)c2ccc3nc(Cc4ccccc4)oc3c2)c1,.,.,?,-25%,.
CC1=NN(C(=O)CSCc2ccccc2)C(O)(c2ccccc2)C1 (centres undefined),?,13µM*,?,-28%,-4%
CCOC(=O)CSc1nc2cc3c(cc2c(=O)n1Cc1ccc(C(=O)NCCc2ccc(OC)c(OC)c2)cc1)OCO3,.,.,12%,10%,.
O=C(Nc1nnc(C2=COCCO2)o1)c1ccc(S(=O)(=O)N2CCCCC2)cc1,1.3µM*,3.2µM*,10%,-13%,-2%
O=C(Nc1ccc2c(c1)OCCO2)C(C1CC1)n1c(=O)c(-c2cc3ccccc3[nH]2)nc2ccccc21 (centres undefined),.,.,11µM*,i,.
CCCOc1ccc(/C=N/Nc2cc(N3CCOCC3)ncn2)c(O)c1,?,18µM*,?,-17%,-3%
CC(=O)c1cccc(NS(=O)(=O)c2ccc(NC(=O)N3CCCCC3)cc2)c1,40%,10µM*,6%,-1%,6%
COCC(=O)N1CCC2(CCCN(C(=O)Nc3ccc(OC)cc3)C2)CC1,33%,3%,.,.,.
COc1ccc(-c2csc3nc(C)nc(N4CCCCC4)c23)cc1OC,10µM*,10%,-22%,-7%,10%
CCOC(=O)N1CCN(C(=O)CCn2c(=S)[nH]c3cc(OCC)c(OCC)cc3c2=O)CC1,-4%,2%,.,.,.
